Results: ChEMBL document CHEMBL1157539, “Thousands of chemical starting points for antimalarial lead identification” (Nature, 2010)

System: Plasmodium falciparum
Assay: GSK_TCMDC: Inhibition of Plasmodium falciparum 3D7 in whole red blood cells, using parasite LDH activity as an index of growth. Test compounds present at 2uM
Format: functional

| SMILES | Inhibition [%] |
| --- | --- |
| CCOc1ccc(OCC(=O)Nc2nc(-c3ccc(OC)cc3)c(C)s2)cc1 | 99 |
| Nc1nc(N)c2c(ccc3c2ccn3CCCC(F)(F)F)n1 | 97 |
| CC(C)c1ccc(-c2nc3cc(Cl)cnc3[nH]2)cc1 | 87 |
| Cc1nc(C)c(-c2ccc(Cl)cc2Cl)c(O)c1Br | 87 |
| COc1ccc(C(C(=O)NC2CCN(C[C@H](O)c3ccnc4ccc(OC)cc34)CC2)N2CCN(c3ccc([N+](=O)[O-])cc3)CC2)cc1 (stereo not given in full) | 99 |
| COc1ccc(S(=O)(=O)N(CC(=O)NN=C(C)c2cccs2)c2cc(C)cc(C)c2)cc1OC | 97 |
| C[C@H](Cc1ccc(OCCCCCCOc2ccc(C[C@@H](C)N[C@H](C)c3ccccc3)cc2)cc1)NC[C@H](O)c1cccc(Cl)c1.Cl | 99 |
| COc1cccc(CN2CCC3(CC2)CN(C(=O)Nc2ccc(Cl)c(Cl)c2)C3)c1 | 97 |
| CNC(=O)c1nc(-c2ccccc2)[nH]c1NC(C)=O | 100 |
| O=C(N[C@@H](Cc1ccccc1)C(=O)NCc1cccc2ccccc12)c1ccc(O)c(-c2ccc(Cl)c(Cl)c2)c1 | 100 |
| I.N=C(N)NCC=C(c1ccccc1)c1ccccc1 | 94 |
| CCCOc1ccc2ccccc2c1CNCCCCCCNCc1c(OCCC)ccc2ccccc12.CS(=O)(=O)O | 94 |
| COc1ccc(NC(=O)[C@H](Cc2ccccc2)Nc2cc(C)nc(NCCc3ccccc3OC)n2)cc1.O=C(O)C(F)(F)F | 100 |
| Cc1sc(C)c(CNCCCNc2cc(=O)c3ccccc3[nH]2)c1Br.Cl | 93 |
| Cc1cccc2nc(-c3ccc(-c4ccc(CN5CCN(CC6CCCN(C)C6)CC5)cc4)s3)[nH]c12.O=C(O)C(F)(F)F (stereo not given) | 100 |
| COc1ccc(-c2ccc(NC(=O)c3ccc(C#N)cc3)cc2)cc1CN1CCCC1.O=C(O)C(F)(F)F | 95 |
| CC(C)(C)c1nn(-c2ccccc2)c2[nH]c(=O)c(CNCCc3ccccc3)cc12 | 94 |
| COc1cc(NCC(CN)Cc2ccc3c(c2)OCO3)nc2ccccc12.Cl (stereo not given) | 94 |
| Cc1cccc2nc(-c3ccc(-c4cccc(NC(=O)Cc5c[nH]cn5)c4)cc3)[nH]c12 | 98 |
| Cc1c(Cn2nc(Cl)c(N3CCNCC3)cc2=O)cccc1NC(=O)Nc1ccc(-c2ccccc2)cc1.O=C(O)C(F)(F)F | 80 |

| SMILES | Inhibition [%] |
| --- | --- |
| Cc1cc(N(C)C)nc(Nc2ccc(NC(=O)CCc3ccccc3)cc2)n1 | 100 |
| COc1ccc(-c2ccc(NC(=O)c3ccc(Cl)cc3)cc2)cc1CN(C)CCO.O=C(O)C(F)(F)F | 92 |
| COc1ccc2nccc(N3CCC(NCc4ccc5c(n4)NC(=O)CS5)CC3)c2n1 | 100 |
| CC[C@H](NC(=O)c1c(CN2CCC(N3CCCCC3)CC2)c(-c2ccccc2)nc2c(Cl)c(O)ccc12)c1ccccc1.Cl | 100 |
| CCn1c2ccccc2c2cc(C=NN=c3cc(C)[nH]c4ccccc34)ccc21 | 100 |
| COc1ccc(Nc2nccc(NCCNC(=O)Nc3ccccc3F)n2)cc1 | 85 |
| CS(=O)(=O)c1ccc(CCNCc2ccc(-c3ccc(CN(C(=O)C4CCCC4)C4CCN(Cc5ccccc5)CC4)cc3)nc2)cc1.O=C(O)C(F)(F)F | 91 |
| CNC(=O)c1cc(NCCCNCc2ccc(Cl)c(C(F)(F)F)c2)nc2ccccc12.Cl | 91 |
| COc1ccc(NC(=O)/C=C/c2ccccc2Cl)cc1OCCN1CCC(NCc2ccccc2)CC1 | 100 |
| CNCCNCc1cccc(-c2ccc(-c3nc4cccc(C)c4[nH]3)s2)c1.O=C(O)C(F)(F)F | 92 |
| COc1ccccc1N1CCN(CCCCN(C(=O)Nc2cccc(Cl)c2)C(=O)Nc2cccc(Cl)c2)CC1.Cl | 100 |
| N#Cc1ccc(CN2CCC(Oc3ccc(NC(=O)c4cccs4)cc3Cl)CC2)cc1.O=C(O)C(F)(F)F | 95 |
| N#Cc1ccc(C(=O)Nc2cccc(-c3ccc(CN4CCCC4)cc3)c2)cc1.O=C(O)C(F)(F)F | 99 |
| O=C(Nc1ccc(OC2CCN(Cc3ccc(F)cc3)C2)c(Cl)c1)c1ccoc1.O=C(O)C(F)(F)F (stereo not given) | 90 |
| Cl.FC(F)(F)c1ccc2c(NCCc3ccccc3)ccnc2c1 | 87 |
| CSc1ccc(NC(=O)Nc2cc(C)nc3ccccc23)cc1Br | 100 |
| O=C(Nc1cc(Cl)cc(Cl)c1)N[C@H]1CCN(CCCCCNC(=O)C2CC2c2ccc(Cl)c(Cl)c2)C1 (stereo not given in full) | 99 |
| Cc1ccccc1CN1CCCN(Cc2ccc(C(=O)Nc3ccc(C(C)(C)C)cc3)cc2)CC1.O=C(O)C(F)(F)F | 89 |
| c1ccc(C23NC(=Nc4nc5ccccc5[nH]4)NC2(c2ccccc2)NC(=Nc2nc4ccccc4[nH]2)N3)cc1 (stereo not given) | 97 |
| O=C(/C=C/c1ccc(Cl)c(Cl)c1)NCCCCCN1CCC(NC(=O)Nc2ccccc2F)CC1 | 95 |
